Source: PubChem BioAssay (National Center for Advancing Translational Sciences (NCATS))
Compounds with a hit are over-represented: about 0.89% of the library has one in this group of screens.
Eya2 inh: qHTS Assay for Inhibitors of the Phosphatase Activity of Eya2; Protein phosphatase EYA2 (Homo sapiens), O00167; recombinant Eya2, OMFP fluorescence dephosphorylation (OMFP is methylfluorescein phosphate); Potency, µM (highest dose often 76.9 µM), for inactives: at the highest dose activity, negative = inhibition, actives largely listed as inhibitors; hit rate 0.006% among 330,000; also: potency is read from the fitted curve at half-maximal effect; % is scaled to controls: 0 for no effect and ±100 for the full control effect
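Eya2 protein (added as 0.2 uM solution) was preincubated with compound for 10 min at ambient temperature in 50 mM HEPES pH 7.5, 50 mM NaCl, 5 uM MgCl2, 0.05% BSA, 1 mM DTT. OMFP (added at 50 uM) then reacted 10 min; fluorescence read at 485/525 nm.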
Six1-Eya2 blk: qHTS Assay for Inhibitors of the Six1/Eya2 Interaction. AlphaScreen GST-Six1/His-Eya2 binding, biochemical; stronger effect = lower value. hit rate 0.56% among 360,000. activity change, % (no concentration beside the values). Homeobox protein SIX1 (Homo sapiens) + Protein phosphatase EYA2 (Homo sapiens), …; in the data active = activity change below about -65%; inconclusive = mostly about -30% to -63%; also: % is scaled to controls: 0 for no effect and ±100 for the full control effect
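Compounds are tested against tagged Six1 and Eya2 proteins bridged by glutathione donor and nickel acceptor beads; after a one-hour incubation at 37 °C without light, AlphaScreen emission is recorded.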
MBNL1 CUG block: qHTS Assay for Inhibitors of MBNL1-poly(CUG) RNA binding; Potency, µM (titrated, usually from 57.5 µM), without a hit: at the highest dose activity change, negative = inhibition, most hits filed as inhibitors; TR-FRET MBNL1-His/biotin-(CUG)12 binding, 665/545 ratio; Muscleblind-like protein 1 (Homo sapiens), Q9NR56; hit rate 0.036% among 280,000; active = well fitted inhibition curve with a large enough effect in the signal ratio, with a control signal flat, not every such curve was filed as active; inconclusive = small, poorly fitted or top-dose-only effect, or effect the other way, or a change in a side signal; inactive = no such curve, though single readings can be large or run the other way; the % refers to the signal ratio; also: potency is read from the fitted curve at half-maximal effect; % is scaled to controls: 0 for no effect and ±100 for the full control effect
Target sequence (Q9NR56 whole entry, looked up): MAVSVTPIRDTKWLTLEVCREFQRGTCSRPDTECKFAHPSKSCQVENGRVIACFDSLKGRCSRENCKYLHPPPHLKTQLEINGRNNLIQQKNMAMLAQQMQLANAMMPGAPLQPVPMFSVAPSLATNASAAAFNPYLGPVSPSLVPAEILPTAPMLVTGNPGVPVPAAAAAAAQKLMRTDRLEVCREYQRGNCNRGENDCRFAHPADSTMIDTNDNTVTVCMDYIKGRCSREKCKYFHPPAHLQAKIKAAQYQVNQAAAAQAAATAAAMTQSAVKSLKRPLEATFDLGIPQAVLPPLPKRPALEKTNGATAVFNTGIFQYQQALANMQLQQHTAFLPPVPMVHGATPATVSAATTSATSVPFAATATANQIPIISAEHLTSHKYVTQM
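TR-FRET readout: Ex 340 nm, 665/545 nm emission ratio, normalized to buffer-only (basal) and MBNL1-(CUG)12 controls. Complex of MBNL1-His with Biotin-(CUG)12, compounds 92 nM–58 uM, incubated 60 min at room temperature.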
CtBP-E1A blk: qHTS Assay for Inhibitors of the CtBP/E1A Interaction | CtBP / adenovirus E1A interaction (AlphaScreen) | AlphaScreen GST-E1A/His-CtBP binding, 1536-well; stronger effect = lower value | activity change, % (no concentration beside the values) | hit rate 0.49% among 340,000 | AID 651724, 2012; in the data active = activity change below about -65%; inconclusive = mostly about -30% to -63%; also: % is scaled to controls: 0 for no effect and ±100 for the full control effect
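Steps: dispense buffer (Tris pH 8.0, NaCl 300 mM, TCEP 1 mM, BSA, Tween 20); add 5X protein mix (GST-E1A, His-CtBP, 125 nM each); pin 23 nL compound; 2 h at 37 °C, dark; add 5X beads (50 ug/mL); 1 h; read.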
L3MBTL1 block: qHTS Assay for the Inhibitors of L3MBTL1 | Potency, µM (series often up to 57.1 µM), for the others: at the top dose activity, negative = inhibition, hits mostly inhibitors | AID 485360, 2010 | Lethal(3)malignant brain tumor-like protein 1 (Homo sapiens), Q9Y468 | hit rate 0.66% among 230,000 | AlphaScreen L3MBTL1–H3K9me1 peptide binding; also: potency is read from the fitted curve at half-maximal effect; % is scaled to controls: 0 for no effect and ±100 for the full control effect; nearly all actives have a fitted effect of over 60% in size
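AlphaScreen assay: L3MBTL1 (50 nM final) was preincubated 30 min at room temperature with biotinylated H3(1-15)K9me1 peptide (75 nM final), then 30 min with library compounds; streptavidin donor and nickel chelate acceptor beads (10 ug/mL final) added, 30 min dark.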
CBFb RUNX1 block: qHTS Assay for Compounds Blocking the Interaction Between CBF-beta and RUNX1 for the Treatment of Acute Myeloid Leukemia; Runt-related transcription factor 1 (Homo sapiens) + Core-binding factor subunit beta …; AlphaScreen CBFb-His/RUNX1-biotin binding, biochemical; Potency, µM (top dose mostly 59.8 µM), for inactives: at the top dose activity, negative = inhibition, most hits filed as inhibitors; 230,000 tested, under 10 active; also: % of control where 0% means no effect
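His-tagged CBF-beta and biotinylated RUNX1 (30 nM each) were premixed 20 min at room temperature, exposed to compound for 15 min, then given nickel-chelate and streptavidin AlphaScreen beads (50 ng each). After 90 min, AlphaScreen signal was read.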
* = called active by the depositor; ? = inconclusive; . = no result shown; [ ] = remark or other dose. Unless noted, calls follow the shape of the dose curve; as a rule, active = well fitted curve in the direction sought with a large enough effect; inconclusive = small, poorly fitted or top-dose-only effect, or another doubt; inactive = no such curve, though single readings can be large; an effect the other way counts as inactive or inconclusive.

SMILES	Eya2 inh	Six1-Eya2 blk	MBNL1 CUG block	CtBP-E1A blk	L3MBTL1 block	CBFb RUNX1 block
COc1ccc(S(=O)(=O)Nc2ccc(-n3cccc3)cc2)cc1	5.2%	-20.2	?	-3.9	.	.
COc1ccc(CCN2C(=O)/C(=C\c3ccco3)SC2=S)cc1OC	20.0%	-6.4	5.0%	-10.3	17.8µM*	11.5%
Cc1cc(C(=O)N/N=C/c2cccs2)n[nH]1	-8.4%	-5.8	4.3%	3.6	5.1%	11.1%
COc1ccc([C@H]2C[C@H](O)[C@@H](n3cc(-c4ccc(F)cc4)nn3)CN2Cc2cccs2)cc1	.	-11.0	.	0.0	.	.
COc1ccc(NC(=O)Nc2nnc(Cc3ccc(F)cc3)s2)cc1	?	5.7	-10.8%	-12.6	.	.
COC(=O)[C@@]1(Cc2ccc(OC)cc2)[C@H]2c3cc(C(=O)N4CCCC4)n(CCF)c3C[C@H]2CN1C(=O)c1ccccc1	.	.	.	.	.	-0.8%
COc1ccc(OCC(=O)N/N=C/c2cccc3cccnc23)cc1	.	-80.2*	.	-85.6*	.	.
Cc1ccc(/C=C/S(=O)(=O)NCC(=O)OCC(=O)Nc2ccc(C(N)=O)cc2)cc1	-17.3%	-4.4	.	-6.4	6.1%	.
O=C(N/N=C/C(Br)=C/c1ccccc1)c1ccccc1[N+](=O)[O-]	-7.4%	-21.4	?	-92.5*	-1.7%	.
O=[N+]([O-])c1ccccc1C=NN1CCCCCC1	.	-70.0*	.	?	.	.
Cc1nc(C)n(CC(C)C(=O)N2CCN(S(=O)(=O)c3ccc(Cl)cc3)CC2)n1 (stereo not drawn)	14.8%	-9.8	-1.3%	0.0	.	.
O=c1[nH]c(N/N=C/c2ccccc2)nc2ccccc12	-8.0%	-1.9	-2.9%	5.0	7.2%	8.0%
NC(c1csc(Nc2cnccn2)n1)c1ccccc1Cl (stereo not drawn)	.	-66.9*	.	-75.5*	.	.
CSc1nnc2c(n1)OC(C)=Nc1ccccc1-2	-2.1%	-66.5*	?	-22.1	4.7%	5.9%
C/C=C(\C)C(=O)NCCN1C2=NC[C@H](C(C)C)N2C[C@@H]1Cc1ccc(OC)cc1	5.9%	-72.3*	-2.8%	-70.3*	14.9%	11.5%
Cc1nc(N2N=C(c3ccc(Cl)cc3)CC2c2ccco2)sc1C(=O)N(C)C (stereo not drawn)	-18.3%	11.6	41.2%	17.0	31.4%	?
Cc1ccc(-c2nc3s/c(=C\c4ccco4)c(=O)n3n2)cc1	-10.9%	-10.8	3.4%	14.4	?	-18.1%
Cc1c(OCc2ccc(C(=O)O)cc2)ccc2c(-c3ccccc3)cc(=O)oc12	7.4%	-73.6*	-4.4%	1.1	1.1%	1.7%
C=CCN1C(=O)/C(=C/c2ccc(OC(C)=O)c(OCC)c2[N+](=O)[O-])SC1=S	-15.5%	?	?	-22.5	39.8µM*	-5.0%
CCN(CC)c1ccc(/C=N/N2CCN(c3ccccc3OC)CC2)cc1	-13.2%	-67.0*	4.6%	-20.8	-13.9%	.
Cc1occc1C(=O)N/N=C/C(Br)=C/c1ccccc1	1.5%	-10.9	13.1%	?	-6.7%	-2.1%
CC1C(=NO)C(C)C(c2ccc(N(C)C)cc2)NC1c1ccc(N(C)C)cc1 (stereo not drawn)	-9.6%	0.0	4.8%	7.4	25.1µM*	-27.7%
O=C1CC2(CCN(S(=O)(=O)c3ccccc3F)CC2)Oc2ccccc21	15.9%	-3.7	.	-1.8	11.3%	.
Cc1ccc(C2(C)NC(=O)N(CC(=O)Nc3ccccc3N3CCCC3)C2=O)cc1 (stereo not drawn)	2.2%	-5.4	.	-9.3	2.82µM*	.
O=C1CN(CC(=O)N2CCCCC2)c2ccccc2O1	-1.0%	-13.1	?	-11.3	-11.6%	-10.6%
SMILES	Eya2 inh	Six1-Eya2 blk	MBNL1 CUG block	CtBP-E1A blk	L3MBTL1 block	CBFb RUNX1 block
Oc1ccc(/C=N/NC(=S)NCCN2CCOCC2)c(O)c1	12.5%	-89.6*	.	.	22.4µM*	?
O=C(Oc1ccc(C(=S)N2CCOCC2)cc1)c1ccc(Br)cc1	13.5%	-88.9*	11.6%	8.0	7.1%	3.2%
COc1ccncc1-c1ccc(C2=CC(=O)CC(C)(C)C2=O)cc1	.	-20.5	.	-9.6	.	.
N#CC1=C(N)Oc2c(ccc3cccnc23)C1c1cccnc1 (stereo not drawn)	-8.6%	-90.8*	?	-92.2*	-21.2%	?
O=C(N/N=C/C=C\c1ccco1)c1ccccn1	-12.3%	-88.0*	23.1%	10.0	28.2µM*	?
Cc1cc(C)nc(Nc2nc(C(N)c3ccccc3)cs2)n1 (stereo not drawn)	.	-68.7*	.	-67.5*	.	.
NCCC[C@@H](CC(=O)N[C@@H]1CCNC[C@H]1C(=O)N[C@H](CC(=O)N[C@@H](CCC(=O)O)CC(=O)O)Cc1c[nH]c2ccccc12)NC(=O)C[C@H](Cc1c[nH]c2ccccc12)NC(=O)[C@@H]1CNCC[C@H]1N	.	.	.	.	.	19.9%
N=C1CCC(=N)c2c1c(O)c1ccccc1c2O	-2.0%	-16.4	.	?	7.08µM*	.
CCC(CC)C(=O)N(C)c1c(C)nc2c(OCc3ccc(OC(F)F)cc3)cccn12	.	-2.9	.	-2.5	.	.
O=C1CC(=O)N(Cc2ccco2)C(=O)N1	23.7%	?	?	5.1	3.16µM*	?
COc1cc(/C=N/NC(=O)/C(=C/c2ccccc2)CCO)ccc1O	3.8%	-9.4	13.2%	-0.6	0.2%	1.0%
O=[N+]([O-])c1ccccc1/C=N/Nc1nnc(-c2ccccc2)c(-c2ccccc2)n1	0.4%	-0.8	5.6%	-5.7	-1.0%	-5.6%
COc1cc(N=C2C(=O)N3CCCc4cccc2c43)cc(OC)c1	-2.7%	6.3	24.9%	-76.4*	-2.1%	-7.6%
COc1cc(C(=O)NCc2ccc(S(N)(=O)=O)cc2)ccc1OCC(=O)N1CCOCC1	-0.9%	5.5	.	.	2.7%	.
CCOC(=O)C1CC(=NO)c2ccc(OC)c(OC)c2C1 (stereo not drawn)	.	10.1	.	1.7	.	.
Cc1noc(NS(=O)(=O)c2ccc(N/C=C\C(=O)c3ccc(Br)cc3)cc2)c1C	7.2%	-21.5	?	.	-18.4%	-21.4%
Cn1ccnc1C(=O)Cc1ccc([N+](=O)[O-])cc1	.	2.1	.	-85.4*	.	.
CC(=NNC(=S)Nc1ccccc1)c1ccccn1	.	-89.0*	.	?	.	.
CC[C@H](C)[C@H](N)C(=O)N[C@@H](CCCNC(=N)N)C(=O)N[C@@H](CCC(N)=O)C(=O)NCC(=O)N1CCC[C@H]1C(=O)N[C@@H](CCCCN)C(=O)N[C@@H](CCC(=O)O)C(=O)N1CCC[C@H]1C(=O)N[C@@H](Cc1ccccc1)C(=O)N[C@@H](CCCNC(=N)N)C(=O)N[C@@H](CC(=O)O)C(=O)N[C@@H](Cc1ccc(O)cc1)C(=O)N[C@H](C(=O)N[C@@H](CC(=O)O)C(=O)N[C@@H](CCCNC(=N)N)C(=O)N[C@@H](Cc1ccccc1)C(=O)N[C@@H](Cc1ccc(O)cc1)C(=O)N[C@@H](CCCCN)C(=O)N[C@H](C(=O)N[C@@H](CC(C)C)C(=O)O)[C@@H](C)O)C(C)C	.	.	.	.	.	2.0%
COC(=O)[C@H]1O[C@@H](c2cc(OC)c(C)c(OC)c2OCc2ccccc2)[C@H](C)[C@H]2O[C@@]12C	.	.	.	.	.	0.0%
